The sample as a whole holds a higher share of hits than the screen did.
Pf Dd2 inh: blocks in vitro growth of P. falciparum Dd2; P. falciparum Dd2 growth, SYBR Green, 72 h; Potency, µM (doses to about 28.9 µM), without a hit: at the top dose activity, negative = inhibition, usual class: inhibitors; hit rate 4.3% among 120,000; active = well fitted inhibition curve with a large enough effect;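 also: plate controls were DMSO vehicle for no effect and reference drug for full effect; nearly all actives have a fitted effect of over 65% in size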
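Readout: SYBR Green fluorescence, 485 nm excitation, 535 nm emission, after ~16 h lysis at 37C. Before that, Dd2-infected red cells (2.5% hematocrit) grew 72 h with compound, 29 uM top final concentration.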
* = called active by the depositor; i = inactive; ! = not active in a repeat; [ ] = dose if it differs, or a comment. Potency is read from the fitted curve at half-maximal effect.

SMILES | Pf Dd2 inh
Clc1ccc(Nc2nc(-c3ccccc3)c3cc(Cl)ccc3n2)cc1 | i
O=C(CCS(=O)(=O)c1cc2c3c(c1)CCN3C(=O)CC2)NCc1ccc(Cl)cc1 | 16.3%
Cc1noc(-c2ccn3c(CNC(=O)CCC4CCCC4)nnc3c2)n1 | -18.9%
Cc1nc(C)c(C(=O)N2CC[C@H]3C(=O)NCCCCCCN(Cc4ccncc4)[C@@H]3C2)s1 | -14.3%
O=C(NC1CCc2nn(CC3CC3)c(=O)n2CC1)c1n[nH]c2ccccc12 (configuration not stated) | 0.9%
C[C@H](c1ccccc1)N1C(=O)[C@@H]2CN(C(=O)CC(C)(C)CC(=O)O)CCN2C1=O | i
CC(C)N1CCC(CC(=O)N[C@@H]2CN(S(C)(=O)=O)C[C@H]2CN(C)C)CC1 | i
O=C(c1ccnnc1)N1CCC2(CCN(Cc3ccccn3)CC2)C(CO)C1 (configuration not stated) | -14.5%
COc1cccc(CN2C(=O)OC3(CCN(C(=O)CCc4cccnc4)CC3)C2(C)c2cccnc2)c1 (configuration not stated) | i
Cc1cc(F)ccc1CN1CCC(CO)(CN2CCCC2)CC1 | i
O=C(NCc1ccccn1)C1CCCN(C2CCN(C(=O)Cn3cnnn3)CC2)C1 (configuration not stated) | -2.2%
COc1ccc(C(=O)c2sc(Nc3cc(Cl)ccc3C)nc2N)cc1OC | 53.5%
CNC(=O)[C@@H]1CN(C(=O)CN2CCOCC2)C[C@H]1COC | -0.6%
NCCn1cc(C(=O)N2CC[C@@H](c3ccc4c(c3)OCO4)[C@H](O)C2)nn1 | -5.5%
Cc1ccc(NC(=O)Cn2c(=O)n(-c3ccccc3)c(=O)c3ccc(C(=O)NCc4ccc5c(c4)OCO5)cc32)cc1 | -8.2%
Cc1ccc(SC2CCN(Cc3nc(CCc4ccccc4)no3)CC2)cc1 | -15.7%
COc1cccc2sc(=NC(=O)c3ccc(S(=O)(=O)N4CCCCC4)cc3)n(C)c12 | 0.8%
COc1ccc(NC(=O)CSc2nc3c([nH]c4ccccc43)c(=O)n2-c2ccccc2)c(OC)c1 | 5.01µM*
c1ccc(CCc2noc(CN3CCCCC3CCn3cccn3)n2)cc1 (configuration not stated) | i
CN1C(=O)c2cccn2CC1C(=O)NC1CCCC1 (configuration not stated) | 13.1%
CN1c2cc(C(=O)Nc3cccc(F)c3)ccc2C(=O)N2CCCCC21 (configuration not stated) | -11.4%
CCn1c(CN2CCN(CC(=O)N3CCCC3)CC2)nnc1C1CC(N)C1 (configuration not stated) | -1.9%
Cc1ccc(NC(=O)Cn2c(=O)n(Cc3nc(-c4ccccc4)no3)c(=O)c3cc4c(cc32)OCO4)c(C)c1 | 86.6%
O=C(O)CCCC(=O)N1Cc2ccccc2CC2(CCCN(Cc3ccccc3)C2)C1 (configuration not stated) | -1.9%
Cc1ccc(C)c(N2CCN(C(=O)c3cc(C)nc4c3c(C)nn4-c3ccccc3)CC2)c1 | 8.91µM*
SMILES | Pf Dd2 inh
COc1cccc(CNC(=O)C(=O)Nc2ccc3nc4n(c(=O)c3c2)CCCCC4)c1 | -9.1%
c1cc(-c2ccco2)cc(-c2nc(C3CCOC3)no2)c1 (configuration not stated) | 12.6µM*
Cc1noc2c(N3CCOCC3)cc(-c3cccs3)nc12 | i
CCn1cc(S(=O)(=O)c2cc(C)cc(C)c2)c(=O)c2cc(F)c(N3CCCCC3)cc21 | -16.0%
CCCNC(=O)c1c(NC(=O)c2ccccc2)sc2c1CCC(C(C)(C)C)C2 (configuration not stated) | 11.2µM*
Cn1c(=O)c2c(-c3ccccc3Br)n(CCc3ccccc3)cc2n(C)c1=O | -19.9%
O=C(C1CC1)N1CCCC(Nc2ccc(F)c(F)c2)C1 (configuration not stated) | i
FC(F)(F)c1ccccc1-c1cc(-c2cccnc2)c2cncn2c1 | -24.1%[44.1 µM]
O=C(NC1CCCCC1)N1CCc2n[nH]c(=O)n2CC1 | 9.6%
Cc1noc(C)c1CC(=O)N(C)C1CCc2nnc(C)n2CC1 (configuration not stated) | 8.9%
Cc1ccc(Cl)cc1N1CCN(C(=O)c2cnn(C)c2C2CCN(C(=O)OC(C)(C)C)CC2)CC1 | 3.98µM*
N#Cc1cccc(CN[C@@H]2CO[C@H](CNC(=O)C3CC3)[C@H]2O)c1 | 6.6%[44.1 µM]
O=C(NCCOc1ccccc1)c1cnc2n1CCN(Cc1ccccc1O)CC2 | 0.6%[44.1 µM]
Cc1c(-c2ccccc2F)[nH]c2ccc(CNC(=O)CCN3CCCC3=O)cc12 | -11.2%
O=C(NC1CCN(c2cc(-c3cccs3)[nH]n2)C1)c1ccc2nc[nH]c2c1 (configuration not stated) | i
O=C(NCc1ccco1)c1ccc2c(c1)N(Cc1ccccc1)C(=O)c1ccccc1S2(=O)=O | -12.6%
Fc1ccc(OC2CN(CC3CC3)C2)c(F)c1 | 44.6%[44.1 µM]
COc1ccc(CC(=O)Nc2ccc3nc(Nc4cccc(Cl)c4)cc(C)c3c2)cc1OC | i
O=S(=O)(NC[C@@H]1CCNC[C@H]1O)c1ccc(OC(F)(F)F)cc1 | 11.9%
Cc1ccc(NCc2ccccc2-c2nnc(-c3ccccc3Cl)o2)cc1Cl | -24.4%
O=C(Nc1ccc2cn[nH]c2c1)c1ccc2c(c1)OCCN(c1ccccc1)C2 | 11.2µM*
Cc1ccc(NC(=O)c2cc3c(-c4ccccc4)nn(-c4ccccc4)c3s2)cc1 | 2.82µM*
CCc1ccc2oc(C(=O)Nc3cccc(Cl)c3C)cc(=O)c2c1 | 70.2%
COc1ccc(OC)c(NC(=O)Cn2ccn3nc4c(c3c2=O)CCCCC4)c1 | i
CC(C)NC(=O)C[C@@H]1O[C@H](CNC(=O)Nc2ccccc2)[C@@H](O)[C@H]1O | 10.0%[44.1 µM]
SMILES | Pf Dd2 inh
Cc1ccc(NC(=O)c2ccc(N(Cc3ccccc3)S(C)(=O)=O)cc2)cc1 | 6.31µM*
O=C1N(CCc2ccccc2)c2ccccc2C12CCN(CC1CC1)C2 (configuration not stated) | 5.01µM*!
CCOc1ccc(-n2c(SCC(=O)Nc3cc(C)on3)nc3c([nH]c4ccccc43)c2=O)cc1 | i
COc1ccc(-c2nc3nccc(-c4ccsc4)n3n2)c(OC)c1 | i
CCOc1ccc(C(=O)N2CCC3(CCCN(C)C3=O)C2)o1 (configuration not stated) | 4.1%
CCOC(=O)c1ccc(NC(=O)CC2Nc3ccccc3NC2=O)cc1 (configuration not stated) | 12.6µM*
O=C(CCc1nc2ccccc2[nH]1)N1CCC(c2nc(CCOCC3CC3)no2)C1 (configuration not stated) | -3.7%
O=C(Nc1ccc2ncnc(N3CCCC3)c2c1)c1cccc(Br)c1 | -20.2%
COc1cc(C2c3c(oc4ccccc4c3=O)C(=O)N2Cc2ccc(C)cc2)ccc1O (configuration not stated) | 14.9%
CC1CCN(C(=O)Cn2cc(SCC(=O)Nc3ccccc3)c3ccccc32)CC1 | -21.1%
COc1ccccc1NC(=O)c1sc2nc(C)c(C(=O)Nc3ccc(C)cc3C)c(-c3ccc(C)o3)c2c1N | 11.2µM*

Screens from PubChem BioAssay.
